TRHR PAM = TRH receptor (human) allosteric enhancement; P34981; TRHR cells, fluo-8 calcium fluorescence, EC20 TRH enhancement; enhancement, % at 2 µM; 0.66% of 360,000 active; AID 493056; in the data active means enhancement above about 30%
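TRHR-expressing cells loaded with fluo-8 calcium dye were read kinetically (ex 480/em 530) during compound addition, then stimulated with an EC20 of TRH (10 nM final). Enhancement of the Gq-mediated intracellular calcium response was scored.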
TRHR ag = activates the human TRH receptor | P34981 | TRHR cells, calcium flux fluo-8, FDSS agonist mode | activation, % at 2 µM | 0.18% of 360,000 active | AID 493084
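TRHR-expressing cells loaded with fluo-8 calcium dye; 23 nL library compound pin-transferred, kinetic FDSS fluorescence (Ex 480/Em 530) recorded about 180 s for agonist-induced calcium release, before a 10 nM TRH EC20 addition for potentiator mode.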
D1 ag = agonists of human D1 dopamine receptor | activation, % at 2 µM | HEK293 T-REx D1 cells, calcium flux, agonist mode | P21728 | 1% of 360,000 active
Target sequence (P21728 whole entry, looked up): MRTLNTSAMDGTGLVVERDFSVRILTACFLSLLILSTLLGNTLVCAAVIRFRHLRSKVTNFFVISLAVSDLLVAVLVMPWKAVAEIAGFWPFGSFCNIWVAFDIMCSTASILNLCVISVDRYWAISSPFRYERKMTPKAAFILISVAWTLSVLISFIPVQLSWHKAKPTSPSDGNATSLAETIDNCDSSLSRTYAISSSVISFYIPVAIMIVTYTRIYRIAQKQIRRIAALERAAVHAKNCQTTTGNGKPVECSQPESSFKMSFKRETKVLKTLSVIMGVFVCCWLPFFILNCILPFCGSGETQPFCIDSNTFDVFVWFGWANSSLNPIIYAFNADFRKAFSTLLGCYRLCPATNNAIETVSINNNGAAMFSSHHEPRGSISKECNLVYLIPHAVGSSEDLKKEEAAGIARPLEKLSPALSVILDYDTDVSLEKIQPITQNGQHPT
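Agonism was scored from calcium flux recorded over 180 s (1 read/s) after pintool compound addition, following a 10-cycle baseline. Cells were inducible force-coupled HEK293 TREx D1, plated overnight at 30 C and loaded with no-wash calcium dye.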
D1 antagonist = blocks dopamine activation of the human D1 receptor; HEK293 TREx D1 cells, calcium flux, dopamine EC80; hits give low values; activity change, negative = inhibition, % at 10 µM; 3.2% of 360,000 active; AID 504652; in the data active means activity change below about -30%
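Inducible Hek293 Trex D1 cells (tetracycline, overnight, 30 C). Calcium dye 30–90 min RT. Antagonist mode: EC80 dopamine added after 180 s compound read.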
D1 PAM = enhances dopamine response at the human D1 receptor | HEK293 TREx D1 cells, calcium flux, dopamine EC20 potentiation | AID 504651 | 0.036% of 360,000 active | potentiation, % at 10 µM; in the data active means potentiation above about 30%
Large screens that a line does not name were inactive; ! = a repeat was not active. This is a sample that favours compounds with a hit; in the whole collection about 4.7% have one here. Unless noted, no stated cut-off is given here; in the data, active means activation above about 30%; inactive means the rest.

CC(=O)NCC(=O)NNC1CC(=O)N(c2cccc(Cl)c2)C1=O (stereo unspecified)	D1 PAM 31
COc1cccc(C(=O)Nc2cccc(C(=O)OCc3cc(=O)n4c5c(sc4n3)CCCC5)c2)c1	none
O=C(NCCc1nc2ccccc2n1Cc1ccc(F)cc1)c1ccco1	none
Cc1cc(C)cc(NC(=O)Nc2c[nH]c(=O)[nH]c2=O)c1	none
Nc1n[nH]c(C2CCCCC2)n1	none
COc1ccc(OCC(=O)Nc2ccc(N3CCOCC3)cc2)cc1	none
COc1cccc(-c2nn(-c3ccc(C)cc3)cc2C(=O)N(C)CC(=O)Nc2cccc(F)c2)c1	D1 antagonist -32 (no result: D1 PAM)
CCC(=O)N(CCc1ccccc1)Cc1cc2cccc(C)c2[nH]c1=O	D1 antagonist -43
CCn1c(=O)c2cc(C(=O)NCCc3ccc(OC)c(OC)c3)sc2c2ccccc21	none
COc1ccc(CNC(=O)CCCn2nc(C)c3sc4ccccc4c3c2=O)cc1OC	none
CC1=C(C(=O)N2CCN(c3ccc(Cl)cc3)CC2)C2(CCC(C)CC2)OC1=O (stereo unspecified)	TRHR PAM 50
COC1=C(OC)C(=O)C(CCCCCCCCCCO)=C(C)C1=O	D1 antagonist -40.6
COc1cc(Cl)c(NS(=O)(=O)c2ccc3c(c2)CC(C)N3C(=O)C2CCC2)c(OC)c1 (stereo unspecified)	D1 antagonist -31
COc1ccc(C2C(C(=O)Nc3ccccc3)=C(C)Nc3nc(-c4ccccc4)nn32)cc1OC (stereo unspecified)	none
Cc1ccc(S(=O)(=O)Nc2cc(C(F)(F)F)ccc2N2CCOCC2)cc1	TRHR PAM 33
CCN(CC)C(=O)c1sc(NC(=O)c2cccc([N+](=O)[O-])c2)c(C#N)c1C	none
CC1CN(c2nc3ccccn3c(=O)c2/C=C(\C#N)S(=O)(=O)c2ccccc2)CC(C)O1 (stereo unspecified)	none
OCCN1CCN(CCCN2c3ccccc3Sc3ccc(C(F)(F)F)cc32)CC1	D1 ag 38, D1 antagonist -106 (no result: D1 PAM)
Cc1ccc(NC(=O)Nc2c[nH]c(=O)[nH]c2=O)c(Cl)c1	none
Cc1cc2c(s1)c1cnn(Cc3c(F)c(F)c(C)c(F)c3F)c(=O)c1n2C	none
O=C1C=C(c2ccc(C(=O)O)cc2)C[C@@H](c2ccc(Cl)cc2)C1	none
Cn1cc(Br)c(-c2cccc(NC(=O)CCC(=O)O)c2)n1	D1 antagonist -37
COc1ccc2oc(C(=O)Nc3ccc(S(=O)(=O)N(C)C4CCN(C)CC4)cc3)c(C)c2c1	D1 ag 37, D1 antagonist -49
O=C(C1CCCO1)N1N=C(c2ccc(Br)cc2)CC1c1ccco1 (stereo unspecified)	D1 antagonist -71
N/C(Cc1nc(-c2ccc(Br)cc2)cs1)=N\O	D1 antagonist -47
CC1(C)CC(NC(=O)CSc2ccccc2)CC(C)(C)N1	D1 antagonist -34
CCOC(=O)CC(=O)CSc1nc(-c2cccnc2)ccc1C#N	D1 ag 34
COc1ccc(-c2c(-c3ccccc3)c(C(=O)C(=O)NCCCN(C)C)n3ccc4cc(OC)c(OC)cc4c23)cc1OC	D1 antagonist -47
O=C(Nc1ccc(N2CCCCC2)c(Cl)c1)c1ccc(N2CCOCC2)c([N+](=O)[O-])c1	D1 antagonist -48
Cc1cc(C(F)F)n2nc(C(=O)Nc3ccc(F)c(Cl)c3)nc2n1	none
CCc1ccc(-c2nc(CN3CCC(C(=O)NCCN(CC)c4ccccc4)CC3)c(C)o2)cc1	D1 ag 32
COc1ccc(OC)c(NC(=O)C2=C(C)C(=O)OC23CCCCCC3)c1	none
Cc1ccc(OCC(=O)N(Cc2ccccc2)C(C)C)c([N+](=O)[O-])n1	none
COC(=O)c1cc(CSc2nc3ccc(C)cc3[nH]2)oc1C	D1 antagonist -47
Fc1ccc(SCCc2ccncc2)cc1	D1 antagonist -34!
CNC(=O)Nc1cccc(C(F)(F)F)c1	none
CCCCCCCCOC(=O)c1ccc(N)cc1	none
O=C(CN1CCC(C(=O)c2ccc(F)cc2)CC1)NCc1ccccc1F	none
Cc1ccc(NC(=O)Cn2c(=O)c3ccc(Cl)cc3n3nncc23)cc1	none

Source: PubChem (National Center for Advancing Translational Sciences (NCATS))
